Assay [1] deals with Klebsiella pneumoniae. The following applies: Concentration 32 ug.mL-1; ASSAY_TEST Inhibition of Bacterial Growth; detection method Absorption (OD600); MEDIA CAMHB; plate type 384well; NBS; CORNING #3640; time 18 hr.
For assay [2], the system named is Candida albicans. The following applies: 32 ug/mL.
The test system of assay [3] is Cryptococcus neoformans. As to conditions: Concentration 32 ug.mL-1; ASSAY_TEST Inhibition of Fungal Growth; detection method Resazurin; Absorption (OD600-OD570); plate type 384well; NBS; CORNING #3640. Background: Alamar Blue is a resazurin reagent that responds to reducing activity.

Potency and affinity values are given separately.

In the case of `N#CC1=C(Cl)Oc2c(ccc3ccccc23)C1c1cccc([N+](=O)[O-])c1` (centres undefined), the Inhibition (usually the drop in the measured response relative to a control, in per cent) in assay [1] is 4.09%; in assay [2] it was 6.77%; in assay [3], -37.01%.

As for `O=C(NN=Cc1c[nH]c2ccccc12)c1cccc2ccccc12`, the Inhibition is 12.1% in assay [1], 1.76% in assay [2] and -3.56% in assay [3].

In the case of `COc1ccc2c(c1)cc(C(=O)Nc1ccccc1)n2C`, the values for the Inhibition in assay [1], in assay [2] and in assay [3] were 8.32%, 2.05% and -38.47%, respectively.

Take `N#CC1=C(N)Oc2ccc3ccccc3c2C1c1ccccc1` (centres undefined): the Inhibition in assay [1] was 9.26%; in assay [2], 1.08%; in assay [3], -36.46%.

As to `CCC(CC)NNC(=O)c1c[nH]c2ccccc12.Cl`, the Inhibition is 14.64% in assay [1], 1.1% in assay [2] and 4.78% in assay [3].

Regarding `COc1ccc(C2C(C#N)=C(N)Oc3c2ccc2ccccc32)c(OC)c1` (centres undefined), the values for the Inhibition in assay [1], in assay [2] and in assay [3] were 2.23%, 0.21% and -2.04%, respectively.

Take `C#CCNc1ncc(C#N)c(N)n1`: the Inhibition is 3.55% in assay [1], 2.29% in assay [2] and -34.7% in assay [3].

For the compound `Cc1ccccc1-c1c(C=N)c(N)nc2c1S(=O)(=O)OC2(C)C`, the results for the Inhibition in assay [1], in assay [2] and in assay [3] were 10.81%, -0.01% and -3.14%, respectively.

`COc1ccc2c(c1)cc(CNc1ccccc1)n2C`: the Inhibition was 12.88% in assay [1], 1.07% in assay [2] and -85.66% in assay [3].

On to `N#CC1=C(Cl)Oc2c(ccc3ccccc23)C1c1ccccc1[N+](=O)[O-]` (centres undefined), for which the Inhibition in assay [1] is 5.03%; in assay [2] it was 3.33%; in assay [3], -51.56%.

As to `C#CCN(C)Cc1cc2cc(OCCCCC3CCN(Cc4ccccc4)CC3)ccc2n1C.Cl`, the Inhibition in assay [1] is 25.34%; in assay [2] it was 2.11%; in assay [3], -16.02%.

Turning to `COC(=O)C1(NC(=O)c2ccccc2)CC1c1ccccc1` (centres undefined), the values for the Inhibition in assay [1], in assay [2] and in assay [3] were 3.5%, 0.07% and -1.1%, respectively.

On to `CCOc1nc(N)c(C#N)c(-c2ccccc2)c1C#N`, for which the Inhibition is 4.68% in assay [1], 1.61% in assay [2] and -46.51% in assay [3].
